Screens as filed in PubChem BioAssay.
CHRM1 PAM: human M1 muscarinic receptor positive allosteric modulators, primary screen, CHO-K1 cells, Fluo-8 calcium fluorescence, 1536-well; Muscarinic acetylcholine receptor M1 (Homo sapiens), P11229; AID 588819, 2011; CHO-K1 hM1, ACh EC20; 0% = ACh EC20, 100% = maximal ACh; 360,000 compounds, 0.088% hits; activation, % at 3 µM; in the data active = activation above about 19%, passing the limit was not always enough
Target sequence (P11229 whole entry, looked up): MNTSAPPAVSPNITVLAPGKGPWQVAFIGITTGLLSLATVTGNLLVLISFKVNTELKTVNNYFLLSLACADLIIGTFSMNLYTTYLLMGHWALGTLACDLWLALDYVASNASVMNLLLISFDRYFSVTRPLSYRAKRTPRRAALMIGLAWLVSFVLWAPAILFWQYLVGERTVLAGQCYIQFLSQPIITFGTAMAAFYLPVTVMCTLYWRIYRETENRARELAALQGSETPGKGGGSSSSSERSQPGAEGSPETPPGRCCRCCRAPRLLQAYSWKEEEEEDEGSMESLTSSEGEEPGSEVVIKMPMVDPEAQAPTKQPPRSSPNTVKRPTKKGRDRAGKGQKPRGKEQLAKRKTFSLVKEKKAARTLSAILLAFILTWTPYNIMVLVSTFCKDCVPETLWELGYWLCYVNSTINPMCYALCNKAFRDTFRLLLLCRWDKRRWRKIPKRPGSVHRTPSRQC
CHO-K1 Ca antag: M1 antagonist counterscreen hit in parental CHO-K1 cells. ATP-induced calcium, Fluo-8 fluorescence. inhibition, % at 3 µM. 360,000 compounds, 0.6% hits;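 active = inhibition above a per-plate cutoff, the plate's mean sample inhibition plus 3 SD, cut at about 24% in these data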;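 also: 0% = DMSO plus EC80 ATP and 100% = DMSO alone without ATP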
M1 ag: human M1 muscarinic receptor agonists, primary screen, Fluo-8 calcium fluorescence, CHO-K1 cells, HTS; Muscarinic acetylcholine receptor M1 (Homo sapiens), P11229; CHO-K1 hM1, agonist mode; 0% DMSO, 100% acetylcholine EC100; activation, % at 3 µM; 360,000 compounds, 0.33% hits;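 active = activation above the run's mean compound activation plus 3 SD, cut at about 16% in these data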;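 also: peak over basal fluorescence ratio within a 140 s kinetic read after compound addition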
CHRM1 antagonist: human M1 muscarinic receptor antagonists, primary screen, CHO-K1 cells, Fluo-8 calcium fluorescence, 1536-well; Muscarinic acetylcholine receptor M1 (Homo sapiens), P11229; CHO-K1 hM1, ACh EC80 antagonist; inhibition, % at 3 µM; 360,000 compounds, 1.3% hits; AID 588852, 2011;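 active = percent inhibition above its own plate's cutoff, namely the mean of that plate's compound wells plus 3 SD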;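 also: peak over basal fluorescence ratio during 140 s after agonist addition; 0% = ACh EC80 plus DMSO and 100% = DMSO alone without agonist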
CHO-K1 Ca PAM: nonselective calcium activators in parental CHO-K1 cells, primary screen, counter-screen for M1 PAM project, cell-based, Fluo-8 calcium fluorescence, full deck, 1536-well. activation, % at 3 µM. AID 602247, 2012. ATP EC20; 0% at ATP EC20, 100% at ATP max. 360,000 compounds, 0.02% hits;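 active = activation above the run cutoff, the mean activation of all test compounds plus 3 SD, cut at about 40% in these data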;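 also: peak over basal fluorescence ratio in a 140 s read after ATP addition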
M1 ag parental: counter-screen for M1 agonists: effect in parental CHO-K1 cells; Fluo-8 calcium fluorescence; scaled to maximal ATP response, vehicle zero; 360,000 compounds, 0.48% hits; activation, % at 3 µM; in the data active = activation above about 15%;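 also: untransfected CHO-K1 host cells lacking M1 receptor as counterscreen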
* = called active by the depositor; x = no result given. In the library only some 2.3% were active in any assay of this set; here they are far more common.

SMILES | CHRM1 PAM | CHO-K1 Ca antag | M1 ag | CHRM1 antagonist | CHO-K1 Ca PAM | M1 ag parental
NC(=O)C1CCN(c2ncc(C(F)(F)F)cc2Cl)CC1 | -11 | -9 | -10 | 39* | 22 | 0
Fc1ccccc1CN1CCCN(C(=S)Nc2cccc(Cl)c2)C1 | -13 | 19 | 10 | 29* | -9 | 8
COc1cc(C(=O)NNC(=O)/C=C/c2ccccc2)cc(OC)c1OC | 7 | 14 | -2 | -13 | -20 | 0
Cn1cc(CN2CCCC(C(=O)c3ccc(-c4ccccc4)c(F)c3)C2)cn1 (centres undefined) | -29 | -13 | -12 | 28* | 30 | 6
CCC1CCCCN1C(=O)c1cc(COc2ccc3ncccc3c2)on1 (centres undefined) | -13 | 27* | -1 | 31 | -7 | 16*
CC(=O)N1CCN(CC(O)COc2ccc(S(=O)(=O)N3CCOCC3)cc2)CC1 (centres undefined) | 15 | -21 | -5 | -21 | 8 | 0
O=C(COc1ccccc1F)Nc1cc(S(=O)(=O)Nc2cccc(Cl)c2)ccc1O | -6 | 2 | -2 | 20 | -11 | 0
Cc1ccc2c(C)c(C(=O)N(Cc3ccccc3)C3CCS(=O)(=O)C3)oc2c1 (centres undefined) | 15 | -17 | 2 | -6 | 27 | 4
O=C(c1ccc(Cl)cc1)C(CN1CCCC1)c1ccccc1 (centres undefined) | -25 | 4 | -9 | 38* | -3 | 0
CC1(C)CC(=O)C=C(c2ccc(-c3cccc4c3sc3ccccc34)cc2)C1=O | -2 | 1 | -3 | 1 | 16 | 1
CC1CCC(NC(=O)COC(=O)CNC(=O)c2ccc3ccccc3c2)CC1 (centres undefined) | 1 | -13 | -5 | 0 | 2 | 2
Cc1c(C(=O)NCc2ccc(C(F)(F)F)cc2)sc(=O)n1Cc1cccc(F)c1 | -3 | 16 | 37* | 39* | 14 | 23*
COc1cnn(-c2ccc(C)cc2)c(=O)c1Cl | 6 | 25* | -8 | -7 | -11 | -1
CCC(=O)c1ccc(N2CCN(C(=O)c3cccs3)CC2)c(F)c1 | 6 | 26* | -1 | -12 | -10 | 3
Cc1cc(-c2ccccc2)oc(=O)c1NC(=O)c1ccccc1 | 5 | -4 | -6 | 1 | 2 | 1
CCOc1ccc(C(=O)Cn2cnc3ccccc3c2=O)cc1 | -12 | -19 | -8 | 28* | -2 | 2
COc1ccc(NC(=O)Nc2ccc(F)c(Cl)c2)cc1 | -11 | 18 | -2 | 10 | 2 | 14
O=C(Nc1ccc(S(=O)(=O)N2CCOCC2)cc1)c1ccccc1Br | 5 | -2 | -4 | -7 | 10 | 2
CN(C)CC/C=C1/c2cc(F)ccc2Sc2ccc(Cl)cc21 | -27 | -2 | -7 | 99* | 15 | 3
O=C(c1ccc([N+](=O)[O-])o1)N(Cc1nnc(-c2ccccc2Cl)o1)C1CC1 | -10 | 14 | -9 | 27* | -11 | 0
C(#CCN1CCOCC1)COCCCOC(c1ccccc1)c1ccccc1 | -4 | -36 | -10 | -3 | -9 | 0
COc1ccc(Cl)cc1NC(=O)COC(=O)CCNS(=O)(=O)c1cccs1 | 0 | 6 | -2 | 2 | -25 | 1
C#CCCCCCCC#CCN(C)C | -17 | 26* | 41* | 21 | -14 | 0
COc1cc2c(cc1OC)-c1nnc(C)n1C1(CCCC1)C2 | 4 | 27* | -4 | -4 | -9 | -1
Nc1ccc2c3c(cccc13)C(=O)N(c1ccccc1)C2=O | -24 | 26* | 121* | 52* | -20 | 50*
SMILES | CHRM1 PAM | CHO-K1 Ca antag | M1 ag | CHRM1 antagonist | CHO-K1 Ca PAM | M1 ag parental
CCOC(=O)[C@@H](NC(=O)CC[C@H]1O[C@@H](n2cc(C)c(=O)[nH]c2=O)C[C@@H]1O)C(C)C | 5 | 1 | -4 | -6 | 23 | 2
CC1(C)Oc2ccc3ccc(=O)oc3c2/C(=C/NNC(N)=S)C1=O | 7 | -15 | -5 | -3 | 12 | 1
COc1ccc(CCNc2ncnc3sc(C)cc23)cc1OC | -15 | 32* | 3 | 41* | -12 | 14
CCn1c(=O)c(C(=O)NNC(=O)c2ccccc2)c(O)c2ccccc21 | 2 | 2 | 11 | -6 | -8 | 19*
COc1ccc(C(=O)COc2ccc(C)cc2NC(C)=O)cc1 | 4 | 1 | 2 | -2 | -17 | 4
CCOc1cc2[nH]c(=O)n(Cc3ccccc3)c(=O)c2cc1OCC | -1 | 26* | -4 | 9 | -8 | 0
CCCCN(C(=O)c1ccc(C#N)cc1)c1c(N)n(CCC)c(=O)[nH]c1=O | 7 | -5 | 1 | -8 | 12 | 3
Cc1nc2ccccc2cc1OCc1ccccc1 | -12 | 15 | -2 | 18* | 12 | 5
COc1cccc(-c2nc(-c3ccc4c(c3)-c3ccccc3S4(=O)=O)c(-c3ccccc3)[nH]2)c1OC | 2 | 27* | 2 | 5 | -9 | -1
O=C(CC1NCCc2ccccc21)Nc1ccc(Oc2ccccc2)cc1 (centres undefined) | 1 | -4 | -13 | 1 | 25 | 20*
O=[N+]([O-])c1ccc(NC(=S)NCCc2ccc(F)cc2)cc1 | -19 | 38* | -1 | 33* | -7 | 12
CC(C(=O)Nc1nc(-c2ccc(F)c(F)c2)cs1)N1C(=O)C2CC=CCC2C1=O (centres undefined) | -17 | 0 | -1 | 31* | -1 | 13
CCOc1cc2c(cc1/C=C/c1noc(C)c1[N+](=O)[O-])OC(C)C2 (centres undefined) | -2 | -4 | 9 | 10 | 19 | 7
COc1cccc(-c2nc(CS(=O)(=O)CC(=O)NCCCN3CCN(C)CC3)c(C)o2)c1 | 3 | -14 | -5 | -5 | 10 | 0
Cn1c(=O)c2c([nH]c(OCc3ccc(Cl)cc3Cl)[n+]2Cc2ccc(F)cc2)n(C)c1=O | -3 | 10 | -1 | 8 | -16 | 0
COc1ccccc1CNc1nc(NCc2ccccc2)nc2ccsc12 | -14 | 24* | 6 | 26 | -16 | 3
